Test results as given in PubChem BioAssay (Tox21).
Records with an inconclusive call do not appear. Entries that show only a call come without a potency. Calls of active or inactive are those of the source. Calls come from the whole dose curve; as a rule, active = well fitted cell-killing curve with a large enough effect in the repeat runs; inconclusive = weak or mixed curves, or effect the other way; inactive = flat fitted curve, though single readings scatter.

Experiment: cAMP Responsive Elements (CRE) small molecule agonists, cell-based qHTS assay: qHTS cell viability counter screen (AID 2060914);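 note: viability read after 3 h of compound exposure; nearly all actives have a fitted effect of over 50% in size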
Details: CRE-bla HEK293T viability, CellTiter-Glo luminescence, 5 h; series mostly up to 92.4 µM
Outline: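 CRE-bla HEK 293T cells, plated 18 h at 37 °C, were exposed to compounds for 3 h at 37 °C/5% CO2. Viability was then measured in the same wells by CellTiter-Glo luminescence after 30 min at room temperature.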

SMILES	Potency
O=C(Nc1ccc2[nH]ccc2c1)c1cc2cc(F)ccc2n1Cc1cccc(F)c1	inactive
CCOP(=S)(OCC)Oc1ccc2c(C)c(Cl)c(=O)oc2c1	inactive
Cc1cc(Cl)ccc1OC(C)C(=O)O (stereo not drawn)	inactive
CCCN(CCC)C(=O)Cc1c(-c2ccc(Cl)cc2)nc2ccc(Cl)cn12	inactive
O=S(=O)(O)C(F)(F)C(F)(F)C(F)(F)C(F)(F)C(F)(F)C(F)(F)C(F)(F)C(F)(F)F	inactive
O=C(O)C(F)(F)C(F)(F)C(F)(F)C(F)(F)C(F)(F)C(F)(F)C(F)(F)C(F)(F)C(F)(F)C(F)(F)F	inactive
CC(=O)C=C(C)C	inactive
Brc1ccc(Oc2ccccc2)cc1	inactive
Cc1cccc(N)c1	inactive
Oc1cccc(Cl)c1Cl	inactive
CCOP(=S)(OCC)Oc1cc(C)nc(N(CC)CC)n1	inactive
COc1nc(C)nc(NC(=O)NS(=O)(=O)c2ccccc2Cl)n1	inactive
CN(CCO)CCO	inactive
C[C@H]1[C@@H]2Cc3ccc(O)cc3[C@@]1(C)CCN2C	inactive
Oc1ccc(Cl)cc1Cc1ccccc1	inactive
CCBr	inactive
CCC1(c2ccccc2)C(=O)N=C(O)NC1=O (stereo not drawn)	inactive
CC(=O)CN(CC(C)=O)N=O	inactive
ClC(Br)Br	inactive
COC1CC(=C(c2cccs2)c2cccs2)C[N+](C)(C)C1 (stereo not drawn)	inactive
C#CCOS(=O)OC1CCCCC1Oc1ccc(C(C)(C)C)cc1 (stereo not drawn)	inactive
CCCCC(CC)C(=O)Cl (stereo not drawn)	inactive
COc1ccc2c3c1O[C@H]1[C@@H](O)C=C[C@H]4[C@@H](C2)N(C)CC[C@@]341	inactive
